POLI inh – blocks human DNA polymerase iota activity. Pol iota fluorescent replication assay, 10 min. Potency, µM (series often up to 115 µM), actives largely listed as inhibitors. actives 1% (n = 390,000)
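Pol iota at 10 nM preincubated 15 min with compounds at room temperature; reaction started with fluorescent substrate, 50 nM final. Fluorescence read kinetically at 0 and 10 min; buffer-only wells as negative control.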
APEX1 inh – blocks human APE1 abasic DNA cleavage; actives 0.35% (n = 350,000); recombinant APE1, TAMRA/BHQ-2 abasic DNA cleavage fluorescence; Potency, µM (highest dose often 65.8 µM), hits mostly inhibitors; P27695; AID 2517; note: nearly all actives have a fitted effect of over 55% in size
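0.75 nM APE1 + cpd, 15 min RT; start w/ 50 nM TAMRA/BHQ-2 THF-abasic dsDNA; kinetic fluor 525/598 nm ×3 reads @60 s; Δ(read3−read1); normalized to DMSO and NSC13755 control wells.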
L3MBTL1 inh – L3MBTL1 (human) inhibition. AID 485360. actives 0.66% (n = 230,000). AlphaScreen L3MBTL1–H3K9me1 peptide binding. Potency, µM (top dose mostly 57.1 µM), hits mostly inhibitors; note: nearly all actives have a fitted effect of over 60% in size
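Displacement of a biotinylated histone H3(1-15) peptide monomethylated at Lys9 (75 nM) from L3MBTL1 (50 nM) was measured by AlphaScreen after a 30 min room-temperature compound incubation; cefsulodin titration served as intraplate control.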
Pol eta inh-1 – inhibitors of human DNA polymerase eta; recombinant Pol eta, fluorescent DNA replication assay; actives 1.2% (n = 390,000); Q9Y253; Potency, µM (top dose mostly 114 µM), most hits filed as inhibitors; AID 588591
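Pol eta (10 nM) was preincubated with compounds for 15 min at room temperature, after which fluorescent replication substrate (50 nM final) was added to start the reaction. Fluorescence was read kinetically at 0 and 10 min.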
Pol kappa inh-1 – inhibitors of human DNA polymerase kappa. purified Pol kappa, fluorescent DNA synthesis assay, 10 min. Potency, µM (series often up to 107 µM), hits mostly inhibitors. Q9UBT6. actives 0.53% (n = 400,000). AID 588579
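First, compounds were pin-transferred onto 10 nM Pol kappa. After 15 min at room temperature, substrate was added to 50 nM final. Fluorescence was then measured kinetically at 0 and 10 min.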
POLB inh – inhibitors of human DNA polymerase beta. Pol beta primer extension/strand displacement, fluorescence kinetic. actives 1.3% (n = 340,000). Potency, µM (top dose mostly 114 µM), actives largely listed as inhibitors
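Pol beta (10 nM) and compounds were preincubated 15 min at room temperature, then 50 nM substrate (final) started primer extension/strand displacement. Reads were taken at 0 and 10 min; concentration-response data were fitted to a four-parameter Hill equation.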
PGK validate – blocks T. brucei phosphoglycerate kinase; shares compounds with Pol kappa inh-1; actives 79% (n = 500); AID 686980; Potency, µM (doses to about 57.5 µM), usual class: inhibitors; TbPGK coupled GAPDH assay, Kinase-Glo luminescence; note: nearly all actives have a fitted effect of over 65% in size
Target sequence (P07378 whole entry, looked up): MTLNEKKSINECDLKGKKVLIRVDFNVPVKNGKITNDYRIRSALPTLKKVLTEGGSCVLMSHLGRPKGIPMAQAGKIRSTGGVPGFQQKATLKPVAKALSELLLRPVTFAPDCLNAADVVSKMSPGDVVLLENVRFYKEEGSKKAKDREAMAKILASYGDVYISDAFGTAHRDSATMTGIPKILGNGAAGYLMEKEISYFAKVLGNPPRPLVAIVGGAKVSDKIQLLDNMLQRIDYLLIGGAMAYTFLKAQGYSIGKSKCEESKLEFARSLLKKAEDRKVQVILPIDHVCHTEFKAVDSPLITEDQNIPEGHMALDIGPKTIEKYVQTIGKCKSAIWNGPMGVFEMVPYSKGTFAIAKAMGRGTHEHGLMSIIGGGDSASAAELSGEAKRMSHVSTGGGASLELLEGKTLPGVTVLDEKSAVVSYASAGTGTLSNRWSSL
Pol iota confirm – Human Pol iota inhibitor confirmatory assay; Pol iota primer extension, TAMRA/BHQ fluorescence; shares compounds with Pol kappa inh-1; actives 77% (n = 1,500); Potency, µM, most hits filed as inhibitors
GALK inh confirm – confirmation of human galactokinase (GALK) inhibitors; Potency, µM (top dose mostly 115 µM), hits mostly inhibitors; purified GALK, Kinase-Glo ATP depletion luminescence; AID 2015; shares compounds with Pol eta inh-1; actives 70% (n = 150)
GALK redox cs – generates H2O2 by redox cycling, flagging GALK artifacts | actives 40% (n = 150) | Phenol red-HRP H2O2 redox cycling, absorbance 600 nm | Potency, µM (highest dose often 115 µM), usual class: inhibitors | AID 2035 | shares compounds with Pol eta inh-1
HEK293 tox – counter-screen for GALK inhibitors: HEK293 cell cytotoxicity. actives 10% (n = 170). Potency, µM (doses to about 46.1 µM), hits mostly inhibitors. HEK-293 viability, ATP luminescence (CellTiter-Glo), 24/48 h. shares compounds with Pol eta inh-1
Pol kappa inh-2 – Pol kappa (human) inhibition, cherry-pick confirmation; AID 720501; Potency, µM, usual class: inhibitors; shares compounds with Pol eta inh-1; purified Pol-kappa, fluorescent strand-displacement substrate; actives 76% (n = 920)
Pol eta inh-2 – confirmation of human DNA polymerase eta inhibitors | shares compounds with Pol eta inh-1 | Pol eta primer extension, TAMRA/BHQ fluorescence, 10 min | Potency, µM, actives largely listed as inhibitors | actives 64% (n = 2,600) | AID 720502
Numbers stand for hits; 0 = inactive; ? = inconclusive; - = not tested or not shown; [ ] = dose if it differs, or a comment. In the library only some 2.5% were active in any assay of this set; here they are far more common. Calls come from the whole dose curve; as a rule, active = well fitted curve in the direction sought with a large enough effect; inconclusive = small, poorly fitted or top-dose-only effect, or another doubt; inactive = no such curve, though single readings can be large; an effect the other way counts as inactive or inconclusive.

SMILES	POLI inh	APEX1 inh	L3MBTL1 inh	Pol eta inh-1	Pol kappa inh-1	POLB inh	Pol iota confirm	Pol eta inh-2	others
O=C(O)C1=C(C(=O)O)C2C=CC1C2	?	-	-	20µM	?	-	-	?	PGK validate=10µM;Pol kappa inh-2=24
CNCC(=O)NC(CCCN=C(N)N)C(=O)NC(C(=O)NC(Cc1ccc(O)cc1)C(=O)NC(C(=O)NC(Cc1cnc[nH]1)C(=O)N1CCCC1C(=O)NC(C)C(=O)O)C(C)C)C(C)C (stereo not drawn)	-	-	-	-	0[19.4 µM]	-	-	-
O=C(O)c1ccc(S(=O)(=O)/N=C2\C=C(Nc3ccccc3F)C(=O)c3ccccc32)cc1	1.1µM	0	-	8.9µM	?	45µM	21	21	GALK inh confirm=7.5µM;GALK redox cs=4.2µM;HEK293 tox=13µM
CCN(CC)c1ccc(/C=C(\C#N)C(=O)c2ccc(Br)cc2)cc1	?	0	0	?	22µM	40µM	67	43	Pol kappa inh-2=67
COc1ccc(N2Cc3cccc(C(=O)Nc4ccc(C)cc4)c3C2=O)cc1	79µM	-	-	-	?	13µM	?	?	Pol kappa inh-2=38
COc1ccc(N2Cc3cccc(C(=O)Nc4ccc(C(C)C)cc4)c3C2=O)cc1	56µM	-	-	-	?	11µM	?	?	Pol kappa inh-2=30
CCOc1cc(S(=O)(=O)Nc2ccncc2)ccc1F	0	0	-	0	0	0	-	-
COc1cccc(/C=C2/C(=O)NN(c3ccccc3)C2=O)c1	0	0	-	0	0	0	-	-
Cc1nc2ccc(NC(=O)COc3ccccc3F)cc2s1	0	0	-	0	0	0	-	-
Cc1ccc(-c2nnc(SCCC(=O)Nc3ccccc3)n2C)cc1	0	-	-	-	0	-	-	-
COc1cc2c(NC3CCN(C)CC3)nc(N3CCCN(C)CC3)nc2cc1OCc1ccccc1	0	-	-	-	0	-	-	-
Cc1cc2nc(-c3ccc(SCC(=O)NC(C)C)nc3)[nH]c2cc1C	-	0	0	-	-	?	-	-
O=C(NCC(c1ccc(Cl)cc1)N1CCCCC1)c1ccccc1 (stereo not drawn)	0	-	-	0	0	0	-	-
NC(=S)NN=C1c2cc(Cl)ccc2-c2c1cc(Cl)cc2[N+](=O)[O-]	0	-	-	0	0	-	-	-
CC(C)(C)OC(=O)N(CCc1ccccc1)Cc1ccccc1OCc1cccc(NC(=O)C2CCC2)c1	0	-	-	0	0	-	-	-
COc1ccc(C(=O)N2C(=S)NC(=O)/C2=C\c2ccc(C)cc2)cc1	?	0	0	?	?	50µM	75	?
COc1cc2c(oc(=O)c3cc(C)cc(OC)c32)c2c(C3OC(C)C(O)C(C)(O)C3O)ccc(O)c12 (stereo not drawn)	14µM	-	-	4µM	40µM	-	30	21
O=C(Nc1ccc2nc(-c3ccc4nc[nH]c4c3)[nH]c2c1)c1cccs1	1.1µM	?	0	20µM	35µM	4.5µM	?	?
COC1=C(N)C(=O)c2nc(C)ccc2C1=O	18µM	-	-	8.9µM	?	-	24	30	Pol kappa inh-2=19
O=C1NC(=Nc2ccccc2)/C(=C/c2ccco2)S1	?	0	0	0	0	?	-	-
O=C(CNCc1ccc(F)cc1)Nc1ccc(S(=O)(=O)N2CCOCC2)cc1	0	0	-	0	0	0	-	-
CN(C)S(=O)(=O)c1ccc(C(=O)NN2C(=O)NC3(CCCCC3)C2=O)cc1	0	0	0	0	0	-	-	-
CCc1ccc(C(C(=O)NCc2ccc(F)cc2)N(C(=O)c2csnn2)C2CC2)cc1 (stereo not drawn)	0	0	-	0	0	?	-	-
Cc1ccc2c(c1)N(CC(=O)N1CCN(C3CCCCC3)CC1)C(=O)CO2	0	0[12.4 µM]	-	0	0	0	-	-
CC(C)(C)OC(=O)C[C@H]1C/C=C\C[C@H](CC(=O)N[C@H](CO)Cc2ccccc2)C(=O)N[C@@H](Cc2ccccc2)COC1=O	0	0	0	0	0	-	-	-
SMILES	POLI inh	APEX1 inh	L3MBTL1 inh	Pol eta inh-1	Pol kappa inh-1	POLB inh	Pol iota confirm	Pol eta inh-2	others
O=C(O)c1ccc(-n2cccc2/C=N\NC(=O)c2cc3cc(Br)ccc3o2)cc1	7.1µM	3.5µM	-	3.2µM	14µM	?	3	5.4	PGK validate=9.2µM
O=[N+]([O-])c1cccc(-c2csc(N/N=C/c3cccc(O)c3)n2)c1	45µM	0	-	0	79µM	0	38	27
CC(=O)Nc1ccc(-n2nnnc2SCC(=O)Nc2cccc(NC(=O)c3ccco3)c2)cc1	28µM	?	-	?	0	?	53	?
O=C(O)c1ccc(N2C(=O)/C(=C/c3ccc(-c4ccc([N+](=O)[O-])cc4)o3)C=C2c2ccccc2)cc1	?	?	0	3.5µM	?	10µM	8.4	7.6
O=[N+]([O-])c1cc(Cl)cc(/C=N/NC(=S)Nc2ccc(S(=O)(=O)N3CCOCC3)cc2)c1O	?	0	3.5µM	79µM	?	?	?	?
O=c1[nH]c(=S)[nH]c2c1C(c1ccc(Br)cc1)c1c([nH]c(=S)[nH]c1=O)O2	1µM	0	-	2.2µM	4µM	13µM	2.7	1.7
O=C(Nc1cccc(N=Cc2cc(Cl)cc(Br)c2O)c1)c1ccco1	0	0	0	?	0	0	-	-
O=C(/C=C/c1ccccc1)NCCc1ccccc1	?	7.9µM	-	20µM	?	25µM	?	67	PGK validate=21µM
CN(C)/C=C1\SC(=S)N(c2ccc(Br)cc2)C1=O	40µM	28µM	-	?	?	?	19	76
O=C(O)c1cc(-c2ccc(/C=C3/SC(=S)N(Cc4ccccc4)C3=O)o2)ccc1Cl	13µM	?	-	10µM	79µM	16µM	75	27
COC1=C(Br)C(=O)c2nc(C)ccc2C1=O	-	-	-	14µM	-	-	27	30	Pol kappa inh-2=19
O=C1NN(c2ccccc2)C(=O)/C1=C/c1ccc(Sc2cccc3ccccc23)o1	11µM	0	?	28µM	?	20µM	75	30

Screening data: PubChem BioAssay, National Center for Advancing Translational Sciences (NCATS)
